Assay results as given in PubChem BioAssay AID485273 (Sanford-Burnham Center for Chemical Genomics, 2010).
About 1,500 (0.45%) of roughly 330,000 compounds were called active. No stated cut-off is given here; in the data, active means inhibition above about 45% (passing the limit was not always enough); inconclusive means no clear call, values can overlap the other calls. This excerpt belongs to a sample that is enriched for actives.

The compounds below were run against Ubiquitin-conjugating enzyme E2 N (Homo sapiens) (UniProt P61088) (assay: blockers of UBC13 ubiquitin chain synthesis – biochemical, TR-FRET, uHTS, primary screen (AID 485273)). Details: UBC13 polyubiquitin chain formation, at 20 µM, stronger effect = higher value.
Chain of Ubiquitin-conjugating enzyme E2 N (Homo sapiens) (P61088 whole entry, looked up): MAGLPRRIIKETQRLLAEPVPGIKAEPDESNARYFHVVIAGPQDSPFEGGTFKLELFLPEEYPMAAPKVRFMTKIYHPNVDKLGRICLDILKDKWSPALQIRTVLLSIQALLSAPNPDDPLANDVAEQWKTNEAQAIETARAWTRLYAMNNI

inhibition, inactive:
CN(C)CCNC(=O)/C(=C/c1cccc([N+](=O)[O-])c1)NC(=O)c1ccccc1 11.7%, O=C(Nc1ccc(F)cc1)C(=O)c1cn(CC(=O)N2CCOCC2)c2ccccc12 -4.6%, CC(C)c1ccccc1OCC(O)CN(CC(O)COc1cccc2ccccc12)C(C)C (centres undefined) 10.8%, CCCCNC(=O)c1ccc(-n2c(=S)[nH]c3ccccc3c2=O)cc1 43.8%, C#CCOCCOCCOCCNc1nc(N2CCN(C(=O)[C@H](CO)n3cc([C@@H](N)C(C)C)nn3)CC2)nc(N2CCN(C(=O)[C@H](CCC(=O)O)n3cc([C@@H](N)[C@H](C)CC)nn3)CC2)n1 8.2%, COCc1cc(=O)[nH]c2cc(NC(=O)C(F)(F)F)c(C)cc12 8.5%, CC(C)Cc1oc(C(=O)O)cc1CN -1.6%, CCOC(=O)c1ccc(NC(=O)CCn2c(=O)oc3ccccc32)cc1 4.5%, COC(=O)c1ccc(CSc2ccc3nnc(-c4ccccc4)n3n2)o1 14.2%, CCCCN1C(N)=NC[C@@H]1Cc1ccccc1 -6.3%, Cc1ccc(NC(=O)c2sc3nc(N)c(C#N)cc3c2N)cc1 1%, FC(F)(F)c1cccc(Nc2ncnc3ccccc23)c1 11.1%, CCOc1ccc(Nc2nc(Cc3nnc(SCC(=O)c4ccc(C)cc4)o3)cs2)cc1 1.3%, COc1ccc(C(=O)Nc2ccc(-n3nncc3C(C)(C)C)cc2)cc1 -4.8%, O=C(CSc1n[nH]c(-c2cccnc2)n1)Nc1ccnc2ccccc12 21.1%, O=C(N/N=C/c1ccccc1O)/C(=C/c1ccccc1)CCO 4.1%, CC(Sc1nnnn1C1CCCCC1)C(=O)O (centres undefined) -4.9%, O=C(Nc1cccnc1Oc1ncnc2cc(Cl)ccc12)c1ccc(F)cc1 2.8%, CCN(CC)S(=O)(=O)c1ccc2[nH]c(=O)cc(C(=O)N(C)C3CCS(=O)(=O)C3)c2c1 (centres undefined) -6.2%, O=C(O)c1ccc(F)c(S(=O)(=O)Nc2ccccc2)c1 4%, FC(F)Oc1ccccc1C1CC(c2ccc(Br)s2)Nc2ncnn21 (centres undefined) -2.2%, CCN(CC(=O)NCc1cccs1)C(=O)c1ccccc1F -3.4%, COc1ccccc1N(C)S(=O)(=O)c1ccc(Cl)c(C(=O)N2CCC(C(N)=O)CC2)c1 1.7%, Cc1ccc(N(C(=O)Cc2cccs2)C(C(=O)NCC2CCCO2)c2ccncc2)cc1 (centres undefined) -4.7%, S=C(c1ccc(-c2ccccc2)o1)N1CCCCC1 -13.9%, CC(C)CC1(C(=O)NCc2ccccn2)C=CCN1C(=O)c1ccccc1 (centres undefined) 13%, NC1=NC[C@@H](Cc2ccc(O)cc2)N1CC1CCCCC1 17.3%, O=C(O)/C(=C/c1cccnc1)NC(=O)c1ccccc1 7.7%, N#CCc1ccc(NC(=O)c2ccccc2C(=O)Nc2ccc(CC#N)cc2)cc1 2.2%, N/C(=N\OC(=O)CCc1ccccc1)c1ccc(Cl)cc1 3.8%, COc1cc2c(cc1OC)CN(C(C)C(=O)Nc1cccc(S(=O)(=O)N3CCOCC3)c1)CC2 (centres undefined) -1.1%, O=C(/C=C/c1cccc([N+](=O)[O-])c1)OCC(=O)N1CCOCC1 -13.5%, C#CCOCCOCCOCCNc1nc(N2CCN(C(=O)[C@H](CCC(=O)O)n3cc(C(N)CO)nn3)CC2)nc(N2CCN(C(=O)[C@H](Cc3ccc(O)cc3)n3cc(C(N)[C@H](C)CC)nn3)CC2)n1 (some centres undefined) -1.7%

inhibition, active:
CC1CN(C(=O)CCC(=O)NCCCN2CCC(Cc3ccccc3)CC2)c2cc(Cl)ccc2O1 (centres undefined) 64.4%, CCN1C(=NCc2ccc(OC)cc2)N[C@@H](CCc2ccccc2)[C@H](C(=O)NCc2ccc(OC)cc2)[C@H]1C 48.7%, CCOC(=O)c1cccc(NS(=O)(=O)c2c(C(=O)N3CCCCCC3)c(C)n(C)c2C)c1 46.1%, Cc1ccc(C(=O)N/C(=C/c2ccc(-c3cccc([N+](=O)[O-])c3)o2)C(=O)NCCCN(C)C)cc1 57%, CN(C(=O)CN(CCO)CC(=O)N(C)C(C)(C)Cc1ccccc1)C(C)(C)Cc1ccccc1 57.3%, CCOC(=O)C1=C(c2ccccc2)O/C(=C(/C(=O)OC)C(F)(F)F)S1 46.8%, S=c1nc2ccccc2c2nc(-c3cccnc3)[nH]n12 58.9%, CCCCN(CCCC)CCC(O)c1cc2c(Cl)cc(Cl)cc2c2cc(C(F)(F)F)ccc12 (centres undefined) 51.7%, Cc1cccc(OCC(O)CN2CCN(CCN3C(=O)c4cccc5cccc(c45)C3=O)CC2)c1C (centres undefined) 83%, CC(C)n1cnc2c(Nc3cccc(Cl)c3)nc(N(CCO)CCCO)nc21 64.8%, COc1ccc(C(CNC(=O)c2ccc(S(=O)(=O)Nc3ccccc3F)cc2)N(C)C)cc1 (centres undefined) 94.8%
